In the library only some 3.7% were active in any assay of this set; here they are far more common.
A549 tox = Nrf2 qHTS screen for inhibitors: counterscreen for cytotoxicity; A549 ARE-Fluc cells, CellTiter-Fluor viability, 18-24 h; Potency, µM (doses to about 46 µM), for inactives: at the highest dose activity change, negative = cytotoxicity, actives largely listed as inhibitors; 390,000 compounds, 0.16% hits; note: % is set by controls: 0 for no effect and ±100 for the full control effect
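A549 ARE-Fluc cells in 5% FBS OPTI-MEM, 5000 cells/well, rested 2 h then exposed to compounds in concentration-response for 18-24 h at 37 °C. Viability by CellTiter-Fluor fluorescence (Ex 405/Em 525) after 30 min; luciferase luminescence (BugLite, 15 min, RT) read afterwards.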
ELG1 DNA repair = qHTS screen for small molecules that inhibit ELG1-dependent DNA repair in human embryonic kidney (HEK293T) cells expressing luciferase-tagged ELG1 | HEK293T ELG1-luciferase reporter, luminescence, 16 h; DNA damage induced by 5-fluorouridine | Potency, µM (series often up to 46.1 µM), without a hit: top-dose activity change, negative = inhibition, usual class: inhibitors | 330,000 compounds, 2.3% hits | AID 504467, 2011; note: % is set by controls: 0 for no effect and ±100 for the full control effect; nearly all actives have a fitted effect of over 55% in size
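Quantitative HTS, concentration-response format. 2,000 cells/well co-treated with 5-fluorouridine and compound, 16 hr in 5% CO2 at 37 °C; ONE-Glo luminescence read after 30 min.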
Nrf2 block = Nrf2 qHTS screen for inhibitors; A549 ARE-Fluc reporter, luciferase luminescence, 18-24 h; Potency, µM (top dose mostly 46 µM), for the others: at the top dose activity change, negative = inhibition, most hits filed as inhibitors; 360,000 compounds, 2.1% hits; note: % is set by controls: 0 for no effect and ±100 for the full control effect; nearly all actives have a fitted effect of over 60% in size
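A549 ARE_Fluc cells (5000/well, 5% FBS OPTI-MEM) pre-incubated 2 h, then treated with compounds 18-24 h at 37C/5% CO2 in concentration-response. CellTiter-Fluor viability read first; BugLite luciferase luminescence after 15 min at room temperature gives Nrf2 activity.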
Nrf2 activator = qHTS of Nrf2 Activators. AREc32 ARE-luciferase reporter (MCF7-derived line), luminescence, 24 h. Potency, µM (titrated, usually from 46.1 µM), without a hit: top-dose activation, hits mostly activators. 410,000 compounds, 0.31% hits. AID 624171, 2012; note: % of control where 0% means no effect; nearly all actives have a fitted effect of over 65% in size
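Luciferase luminescence (Steady-Glo, 30 min at room temperature) served as the read-out of ARE activation in AREc32 cells treated with compounds for 24 hr at 37 deg C.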
An asterisk follows results filed as active; ? = inconclusive; . = not tested or not shown; ! = not active in a repeat; [ ] = another dose, or the depositor's remark. Calls come from the whole dose curve; as a rule, active = well fitted curve in the direction sought with a large enough effect; inconclusive = small, poorly fitted or top-dose-only effect, or another doubt; inactive = no such curve, though single readings can be large; an effect the other way counts as inactive or inconclusive. Potency is the fitted concentration of half-maximal effect.

SMILES | A549 tox | ELG1 DNA repair | Nrf2 block | Nrf2 activator
O=C(NCCc1ccccc1)C1CCN(c2nc3ccccc3o2)CC1 | 1.6% | ? | . | -0.9%
O=C(NCCc1ccccc1)c1ccc(NC(=O)C2CCC2)cc1 | 3.9% | . | 17.6% | 3.9%
CC1(C)CC(=O)C/C(=N/NC(=O)c2ccc(-c3ccccc3)cc2)C1 | -1.1% | -10.4% | 16.4µM* | 0.1%
Cc1cccc(N2CC(C)Cn3c2nc2c3c(=O)n(CC(=O)O)c(=O)n2C)c1 (stereo not drawn) | 14.7% | . | 29.7% | -0.9%
COc1ccc(-c2cc(C(=O)NN3CCOCC3)c3ccccc3n2)cc1OC | 2.7% | ? | -1.6% | 0.3%
Cc1nc2ccc(NS(=O)(=O)c3c(F)cc(F)cc3Br)cc2s1 | -0.9% | -10.6% | 20.6µM* | -0.2%
c1csc(CNc2ncnc3nc[nH]c23)c1 | -0.2% | 2.4% | ? | -0.4%
N#CC(C#N)=Cc1c[nH]c(=O)c(C#N)c1Nc1ccccc1 | 10.1% | . | -8.5% | -0.7%
O=C(CSc1n[nH]c(-c2ccccn2)n1)Nc1cccc(Cl)c1 | -9.1% | 25.9µM* | ? | 0.1%
COc1cc(CNc2nc(C)c([N+](=O)[O-])c(C)c2C#N)cc(OC)c1OC | -9.4% | 7.31µM* | -22.7% | 0.7%
Cc1nn(Cc2ccc(C(=O)NC(C)(C)C)o2)c(C)c1Br | -16.1% | ? | 18.4µM* | 0.6%
CC(Sc1nnc(C(C)Oc2ccccc2F)o1)C(=O)NCc1ccc2c(c1)OCO2 (stereo not drawn) | -6.7% | ? | -13.4% | -1.0%
CN(CCc1ccccc1)C(=O)c1ccc(NC(=O)Cc2ccc(NC(=O)C3CCN(C(=O)CCc4ccccc4)CC3)cc2)cc1 | -5.9% | . | 9.2µM* | 1.3%
COc1ccc(NS(=O)(=O)c2ccc(NC(C)=O)cc2)c(OC)c1 | 4.8% | -9.4% | 7.6% | -0.1%
O=c1c(-c2ccco2)[n+]([O-])c2ccccc2n1OCc1ccccc1[N+](=O)[O-] | -9.6% | 23.1µM* | ? | ?
NCCCN(Cc1ccc(Cl)c(Cl)c1)c1ccc(Br)cn1 | 1.6% | . | 9.5% | .
CCc1cccc(NS(=O)(=O)c2ccc3c(c2)CC(C)N3C(=O)C2CC2)c1 (stereo not drawn) | -21.2% | . | 11.6µM* | -0.2%
O=C1NC[C@@H](CCCCN2C[C@H](Cc3ccc(O)cc3)N(CCC3CCCCC3)C(=O)C2=O)N(CCc2ccc(O)cc2)C1=O | . | . | . | 0.0%
Cc1noc(C)c1S(=O)(=O)N(CC(=O)Nc1ccc(C(F)(F)F)cc1)c1ccc(C(C)C)cc1 | -13.3% | . | 16.4µM* | 4.2%
CN(C)c1ccc(/C=N/NC(=O)CN(c2ccccc2Cl)S(C)(=O)=O)cc1Br | -4.5% | 10.3µM* | . | 0.7%
CCN(C(=O)COC(=O)c1ccc([N+](=O)[O-])o1)c1cccc2ccccc12 | -4.4% | -3.0% | -4.8% | ?
O=C(NCc1ccc(F)cc1)c1cnc(N2CCCCC2)c2ccccc12 | -0.1% | . | . | 0.1%
CCS(=O)(=O)c1c(Nc2cc(C)ccc2C)sc(C(=O)c2ccccc2)c1N | -28.7% | . | 23.1µM* | 0.6%
Cc1nc2cc(-c3cccc(F)c3)nn2c(N2CCN(C(=O)c3ccco3)CC2)c1C | -1.2% | 16.4µM* | 14.0% | 12.6µM*
CCOC(=O)c1c(Nc2cccc(C(=O)OC)c2)nnc(-c2ccccc2)c1-c1ccccc1 | -18.1% | . | ? | 0.2%
SMILES | A549 tox | ELG1 DNA repair | Nrf2 block | Nrf2 activator
Cc1ccc(F)c(S(=O)(=O)NC(=O)C2(C)CCN2C(=O)Cc2cccc3ccccc23)c1 (stereo not drawn) | . | . | . | 0.6%
O=C(/C=C/c1ccco1)OCc1nnc(-c2ccc(Cl)cc2)o1 | 0.7% | 12.2% | ? | 14.1µM*
CCC(=O)N1CCN(c2ccccc2NC(=O)c2ccc(-c3cccc([N+](=O)[O-])c3)o2)CC1 | 1.4% | 9.2µM* | -12.2% | 17.0%
CCOC(=O)c1ccc(NC(=O)CSc2ccc(-c3sc(C)nc3C)nn2)cc1 | -0.9% | . | . | 6.5%
COc1ccc(Nc2nc(N3CCOCC3)nc(N3CCOCC3)n2)cc1Cl | -3.8% | 5.62µM* | ? | 0.0%
Cc1ncc([N+](=O)[O-])n1CC(=O)NC1CCCCCC1 | 1.0% | -4.4% | 7.0% | -0.3%
COc1ccc(C(=O)NC2CCSc3ccccc32)cc1S(=O)(=O)N1CCOCC1 (stereo not drawn) | -5.8% | 16.2% | 11.1% | -0.6%
CCOc1cc(CNCCSc2nnnn2C)cc(Br)c1OCc1ccccc1F | ? | -17.5% | 23.1µM* | 4.8%
C1=C(CCNc2ncnc3c2[nH]c2ccccc23)CCCC1 | -2.9% | 18.0% | 5.17µM* | -0.3%
CN(C)S(=O)(=O)c1ccc(C(=O)Nc2nc(-c3cc4ccccc4o3)cs2)cc1 | -18.3% | 15.8% | 6.51µM* | 0.4%
Cc1ccc(S(=O)(=O)N(C)c2ccc(OCC(=O)Nc3cccc(-n4cnnn4)c3C)cc2)cc1 | -0.5% | 23.1µM* | -12.5% | 2.8%
O=C(Cn1c(SCC(=O)Nc2ccc(F)cc2)nc2ccccc21)NCc1ccc(Cl)cc1 | -15.3% | . | . | -1.8%
Cc1ccc2cc(CN(Cc3ccco3)C(=S)NCC3CCCO3)c(=O)[nH]c2c1 (stereo not drawn) | 0.4% | 20.6µM* | -16.8% | 4.9%
COc1ccccc1NC(=S)N(Cc1ccccc1)Cc1ccccn1 | 0.8% | -0.2% | ? | -1.4%
O=C(CCSc1ccc(F)cc1)NNC(=O)c1ccc([N+](=O)[O-])cc1 | 1.5% | 7.0% | -4.4% | -0.5%
O=C(CSC1=NCCS1)N1CCN(c2ccc(Cl)cc2)CC1 | -18.0% | -7.2% | ? | 6.5%
CN(C(=O)COC(=O)c1nc(Cl)c(Cl)c(Cl)c1Cl)C1CCS(=O)(=O)C1 (stereo not drawn) | ? | ? | -24.0% | 12.6µM*
CCc1nc2c(OCC(=O)c3ccc(Cl)cc3Cl)cccn2c1N(C)C(=O)c1cccs1 | . | . | . | 1.2%
O=[N+]([O-])c1cccc(-c2ccc(/C=N/n3c(-c4ccccc4)n[nH]c3=S)o2)c1 | 1.7% | ? | 9.1% | 28.3%
Cc1nn(Cc2ccccc2)c(C)c1C(=O)NCC(c1cccs1)N1CCOCC1 (stereo not drawn) | -11.0% | 13.2% | 6.0% | 0.3%
Cc1ccc2[nH]c3c(NCc4ccccc4)ncnc3c2c1 | 18.4µM* | ? | 5.17µM* | 4.1%
Nc1ncc(-c2cccc(-c3nn4c(=O)cc(N5CCNCC5)nc4s3)c2)cn1 | -4.7% | . | 3.2% | .
Cc1ccc(NC(=O)CSc2nc3ccc(Nc4nc(N5CCOCC5)nc(N5CCOCC5)n4)cc3s2)cc1 | ? | ? | ? | 1.2%
COCCCNC(=O)C(C#N)c1nc2ccccc2nc1N1CCCC1 (stereo not drawn) | ? | 20.6µM* | 5.1% | -0.7%
NC1=C(Cl)C(=O)c2ccc(S(N)(=O)=O)cc2C1=O | 5.8µM* | . | 3.26µM* | -3.7%
CC(C)(C)OC(=O)NCCCCCNC(=O)c1nc[nH]c1C(=O)N1CCN(c2ccccc2)CC1 | -3.7% | ? | ? | 0.7%
CSc1cc2c(s1)c1cnn(Cc3cccc(O)c3)c(=O)c1n2C | -20.4% | . | ? | .

Compound activity as filed in PubChem.
